Data on 14 targets can be found in the supplement of paper PMC12067093, “Discovery and optimisation of a covalent ligand for TRIM25 and its application to targeted protein ubiquitination” (Chemical Science, 2025).

Compound in this assay: Cc1cc(ccc1-c1ccccc1)C(=O)N1CCCN(CC1)C(=O)CCl [compound 10]
Kind of assay: probe-labelled cysteine peptide fold change vs DMSO (competition) (log2 fold change); higher = less target engagement (more negative = stronger competition). To be noted: THP-1, incubation time: 4 h.

Targets with the largest changes are over-represented here; the source holds about 21,000 in all.
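Further: competitive profiling in live THP-1 cells: cysteine peptides tagged with an iodoacetamide desthiobiotin (IA-DTB) probe, intensity after compound treatment relative to DMSO-treated cells.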

UniProt P83916, sequence (P83916 whole entry, looked up): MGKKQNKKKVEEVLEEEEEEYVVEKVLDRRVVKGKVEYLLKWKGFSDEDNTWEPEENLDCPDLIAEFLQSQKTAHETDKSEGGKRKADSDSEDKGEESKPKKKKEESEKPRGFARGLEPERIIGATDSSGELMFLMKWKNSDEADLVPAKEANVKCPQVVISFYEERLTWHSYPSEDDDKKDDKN
UniProt Q9BSF8, sequence (Q9BSF8 whole entry, looked up): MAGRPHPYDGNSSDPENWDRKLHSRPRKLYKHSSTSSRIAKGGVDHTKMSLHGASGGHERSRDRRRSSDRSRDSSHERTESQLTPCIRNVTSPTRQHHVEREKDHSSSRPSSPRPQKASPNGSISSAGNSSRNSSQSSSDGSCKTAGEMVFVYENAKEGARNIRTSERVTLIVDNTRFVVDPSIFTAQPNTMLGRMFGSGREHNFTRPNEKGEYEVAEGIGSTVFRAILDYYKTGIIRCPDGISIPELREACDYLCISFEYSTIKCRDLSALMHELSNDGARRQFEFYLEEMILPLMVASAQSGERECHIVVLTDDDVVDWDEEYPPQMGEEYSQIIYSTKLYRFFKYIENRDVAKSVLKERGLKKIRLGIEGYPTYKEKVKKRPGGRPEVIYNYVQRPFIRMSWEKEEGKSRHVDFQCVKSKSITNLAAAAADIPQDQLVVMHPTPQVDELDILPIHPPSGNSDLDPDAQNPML
UniProt P21953, sequence (P21953 whole entry, looked up): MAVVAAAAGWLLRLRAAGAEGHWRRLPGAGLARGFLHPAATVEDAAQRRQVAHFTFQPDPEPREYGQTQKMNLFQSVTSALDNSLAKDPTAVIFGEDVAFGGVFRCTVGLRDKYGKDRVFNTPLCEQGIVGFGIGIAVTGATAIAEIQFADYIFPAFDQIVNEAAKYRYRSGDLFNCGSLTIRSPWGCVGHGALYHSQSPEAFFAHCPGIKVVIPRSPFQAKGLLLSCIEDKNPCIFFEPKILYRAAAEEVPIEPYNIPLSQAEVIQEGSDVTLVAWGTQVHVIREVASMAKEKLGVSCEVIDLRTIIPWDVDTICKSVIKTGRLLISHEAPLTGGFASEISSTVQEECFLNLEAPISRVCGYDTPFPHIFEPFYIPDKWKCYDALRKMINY
UniProt Q86VP6, sequence (Q86VP6 whole entry, looked up): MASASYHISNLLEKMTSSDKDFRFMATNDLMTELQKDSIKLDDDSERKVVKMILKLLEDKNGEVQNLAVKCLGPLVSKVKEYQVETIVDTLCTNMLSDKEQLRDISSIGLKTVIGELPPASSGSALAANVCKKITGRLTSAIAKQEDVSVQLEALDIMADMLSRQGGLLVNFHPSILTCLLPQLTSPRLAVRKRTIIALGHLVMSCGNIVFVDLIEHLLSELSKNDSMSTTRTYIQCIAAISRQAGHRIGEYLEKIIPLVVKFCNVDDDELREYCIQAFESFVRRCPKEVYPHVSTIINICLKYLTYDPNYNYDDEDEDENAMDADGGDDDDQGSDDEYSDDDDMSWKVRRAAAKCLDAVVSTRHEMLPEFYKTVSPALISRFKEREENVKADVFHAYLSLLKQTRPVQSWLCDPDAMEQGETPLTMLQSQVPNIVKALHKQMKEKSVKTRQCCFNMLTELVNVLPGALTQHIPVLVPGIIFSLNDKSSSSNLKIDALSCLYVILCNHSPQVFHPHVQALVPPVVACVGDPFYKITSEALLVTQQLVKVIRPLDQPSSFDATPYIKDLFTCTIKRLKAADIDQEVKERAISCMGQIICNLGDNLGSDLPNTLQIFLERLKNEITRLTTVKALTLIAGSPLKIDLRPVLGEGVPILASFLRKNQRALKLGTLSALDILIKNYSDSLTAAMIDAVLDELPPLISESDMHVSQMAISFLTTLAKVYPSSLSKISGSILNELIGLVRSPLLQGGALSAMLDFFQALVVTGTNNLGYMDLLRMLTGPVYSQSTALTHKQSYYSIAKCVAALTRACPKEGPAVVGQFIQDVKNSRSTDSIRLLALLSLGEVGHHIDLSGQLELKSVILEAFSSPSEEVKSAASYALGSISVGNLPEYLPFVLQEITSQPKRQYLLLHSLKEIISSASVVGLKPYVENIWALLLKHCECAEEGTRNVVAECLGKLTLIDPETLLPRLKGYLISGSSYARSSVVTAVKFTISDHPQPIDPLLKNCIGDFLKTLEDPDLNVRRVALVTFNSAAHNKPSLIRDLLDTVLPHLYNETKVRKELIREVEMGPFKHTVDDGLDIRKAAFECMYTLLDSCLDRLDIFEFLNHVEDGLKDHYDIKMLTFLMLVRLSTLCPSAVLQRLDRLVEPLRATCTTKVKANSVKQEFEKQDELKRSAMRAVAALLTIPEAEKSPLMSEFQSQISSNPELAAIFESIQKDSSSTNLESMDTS
UniProt O75419, sequence (O75419 whole entry, looked up): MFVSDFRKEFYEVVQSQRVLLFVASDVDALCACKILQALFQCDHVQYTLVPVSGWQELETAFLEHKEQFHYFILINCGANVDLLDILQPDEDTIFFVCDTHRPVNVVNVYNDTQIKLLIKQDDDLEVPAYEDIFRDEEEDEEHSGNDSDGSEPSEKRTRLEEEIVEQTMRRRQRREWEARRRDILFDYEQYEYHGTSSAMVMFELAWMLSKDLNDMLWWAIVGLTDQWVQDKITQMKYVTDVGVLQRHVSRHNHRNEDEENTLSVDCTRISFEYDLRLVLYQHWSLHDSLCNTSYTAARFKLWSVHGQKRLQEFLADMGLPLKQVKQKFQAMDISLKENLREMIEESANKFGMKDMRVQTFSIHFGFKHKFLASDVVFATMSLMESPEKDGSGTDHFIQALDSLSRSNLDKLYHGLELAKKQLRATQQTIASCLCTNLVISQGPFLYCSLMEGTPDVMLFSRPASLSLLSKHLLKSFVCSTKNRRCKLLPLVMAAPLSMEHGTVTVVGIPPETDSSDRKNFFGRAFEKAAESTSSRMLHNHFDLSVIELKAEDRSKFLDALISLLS
UniProt Q8N163, sequence (Q8N163 whole entry, looked up): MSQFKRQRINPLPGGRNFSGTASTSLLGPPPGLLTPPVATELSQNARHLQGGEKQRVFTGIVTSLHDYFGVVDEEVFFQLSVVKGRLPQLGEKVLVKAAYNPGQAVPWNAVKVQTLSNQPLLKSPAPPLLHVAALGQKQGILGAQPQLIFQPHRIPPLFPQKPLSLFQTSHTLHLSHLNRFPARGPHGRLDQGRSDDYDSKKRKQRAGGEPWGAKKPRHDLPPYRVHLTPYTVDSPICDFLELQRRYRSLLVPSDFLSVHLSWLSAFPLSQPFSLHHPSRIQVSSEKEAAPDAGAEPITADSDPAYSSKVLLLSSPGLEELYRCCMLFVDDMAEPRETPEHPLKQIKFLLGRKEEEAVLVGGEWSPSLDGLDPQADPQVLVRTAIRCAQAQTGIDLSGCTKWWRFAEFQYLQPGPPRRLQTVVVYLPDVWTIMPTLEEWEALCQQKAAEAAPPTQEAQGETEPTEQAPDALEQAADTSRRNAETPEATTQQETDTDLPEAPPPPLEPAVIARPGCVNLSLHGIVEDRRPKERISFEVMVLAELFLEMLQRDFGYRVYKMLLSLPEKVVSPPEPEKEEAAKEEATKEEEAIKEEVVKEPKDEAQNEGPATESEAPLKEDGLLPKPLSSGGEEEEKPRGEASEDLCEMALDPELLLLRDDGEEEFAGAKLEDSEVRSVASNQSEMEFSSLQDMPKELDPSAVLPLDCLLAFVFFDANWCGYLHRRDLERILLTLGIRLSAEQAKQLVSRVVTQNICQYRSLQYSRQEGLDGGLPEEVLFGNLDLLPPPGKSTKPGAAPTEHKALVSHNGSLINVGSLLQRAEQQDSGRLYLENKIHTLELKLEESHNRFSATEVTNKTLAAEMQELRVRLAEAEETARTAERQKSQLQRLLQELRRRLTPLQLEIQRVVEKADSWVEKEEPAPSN
UniProt Q9HC52, sequence (Q9HC52 whole entry, looked up): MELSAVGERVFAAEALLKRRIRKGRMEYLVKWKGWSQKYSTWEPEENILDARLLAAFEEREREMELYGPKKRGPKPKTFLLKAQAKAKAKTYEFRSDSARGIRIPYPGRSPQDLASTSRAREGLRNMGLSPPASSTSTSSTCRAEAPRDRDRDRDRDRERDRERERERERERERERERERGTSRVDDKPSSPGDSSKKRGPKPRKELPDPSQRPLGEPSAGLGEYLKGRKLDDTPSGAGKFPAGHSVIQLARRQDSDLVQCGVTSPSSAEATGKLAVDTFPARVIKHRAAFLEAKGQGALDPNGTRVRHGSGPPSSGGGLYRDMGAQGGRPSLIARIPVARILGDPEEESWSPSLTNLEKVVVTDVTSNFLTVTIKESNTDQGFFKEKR
UniProt Q9UHD1, sequence (Q9UHD1 whole entry, looked up): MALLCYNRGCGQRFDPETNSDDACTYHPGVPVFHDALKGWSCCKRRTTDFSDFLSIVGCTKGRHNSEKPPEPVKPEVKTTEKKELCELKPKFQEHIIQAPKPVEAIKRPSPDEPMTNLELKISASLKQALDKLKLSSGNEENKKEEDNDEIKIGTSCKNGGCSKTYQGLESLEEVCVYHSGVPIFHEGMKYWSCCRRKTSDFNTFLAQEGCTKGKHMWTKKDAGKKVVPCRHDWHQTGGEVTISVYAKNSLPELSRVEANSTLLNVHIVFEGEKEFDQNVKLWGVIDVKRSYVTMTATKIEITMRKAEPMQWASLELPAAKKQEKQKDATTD
UniProt P60953, sequence (P60953 whole entry, looked up): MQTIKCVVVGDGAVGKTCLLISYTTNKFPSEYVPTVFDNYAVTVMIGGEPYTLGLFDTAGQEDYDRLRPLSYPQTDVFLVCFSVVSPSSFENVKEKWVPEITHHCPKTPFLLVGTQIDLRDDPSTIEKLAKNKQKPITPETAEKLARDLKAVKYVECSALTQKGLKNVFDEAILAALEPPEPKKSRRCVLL
UniProt P23528, sequence (P23528 whole entry, looked up): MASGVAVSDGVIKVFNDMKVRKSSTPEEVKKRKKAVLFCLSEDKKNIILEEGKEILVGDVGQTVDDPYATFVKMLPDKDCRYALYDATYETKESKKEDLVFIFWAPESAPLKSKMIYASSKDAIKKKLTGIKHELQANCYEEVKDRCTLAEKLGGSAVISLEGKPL

“BCKDHB_P21953_361_VCGYDTPFPHIFEPFYIPDK (UniProt P21953)”: the “probe-labelled cysteine peptide fold change” value reads like this: (10 µM) -0.0395; (50 µM) 0.155.

On to “CDC42_P60953_105_EKWVPEITHHCPK (UniProt P60953)”, for which the “probe-labelled cysteine peptide fold change” value was -0.508 (10 µM) and -0.929 (50 µM).

Regarding “CBX8_Q9HC52_142_NMGLSPPASSTSTSSTCR (UniProt Q9HC52)”, the “probe-labelled cysteine peptide fold change” value by setting is: (10 µM) -0.187; (50 µM) -0.373.

Regarding “BTBD10_Q9BSF8_86_TESQLTPCIR (UniProt Q9BSF8)”, the “probe-labelled cysteine peptide fold change” value (10 µM) is -0.608 and the “probe-labelled cysteine peptide fold change” value (50 µM) was -1.07.

As for “BRAP_Q7Z569_47_TTLASAVACLEGK (UniProt Q7Z569)”, the “probe-labelled cysteine peptide fold change” value was -0.252 (10 µM) and -0.245 (50 µM).

On to “CBX1_P83916_156_CPQVVISFYEER (UniProt P83916)”, for which the “probe-labelled cysteine peptide fold change” value by setting is: (10 µM) 0.121; (50 µM) -0.00934.

On to “CHORDC1_Q9UHD1_86_ELCELK (UniProt Q9UHD1)”, for which the “probe-labelled cysteine peptide fold change” value runs as follows: (10 µM) -0.0657; (50 µM) 0.205.

In the case of “CCAR2_Q8N163_515_RNAETPEATTQQETDTDLPEAPPPPLEPAVIARPGCVNLSLHGIVEDR (UniProt Q8N163)”, the “probe-labelled cysteine peptide fold change” value runs as follows: (10 µM) 0.107; (50 µM) -0.245.

Turning to “CARM1_Q86X55_438_AGDTLSGTCLLIANK (UniProt Q86X55)”, the “probe-labelled cysteine peptide fold change” value (10 µM) is 0.0534 and the “probe-labelled cysteine peptide fold change” value (50 µM) was 0.146.

Consider “CAND1_Q86VP6_802_CVAALTR (UniProt Q86VP6)”, for which the “probe-labelled cysteine peptide fold change” value is 0.211 (10 µM) and -0.156 (50 µM).

With “CDC45_O75419_267_HNHRNEDEENTLSVDCTR (UniProt O75419)”, the “probe-labelled cysteine peptide fold change” value (10 µM) is 0.0632 and the “probe-labelled cysteine peptide fold change” value (50 µM) was -0.279.

In the case of “CFL1_P23528_39_AVLFCLSEDK (UniProt P23528)”, the “probe-labelled cysteine peptide fold change” value by setting is: (10 µM) 0.0825; (50 µM) 0.0485.

For “CDK5_Q00535_117_GLGFCHSR (UniProt Q00535)”, the “probe-labelled cysteine peptide fold change” value is, setting by setting: (10 µM) 0.00449; (50 µM) 0.158.

Take “CBR1_P16152_122_DVCTELLPLIK (UniProt P16152)”: the “probe-labelled cysteine peptide fold change” value (10 µM) is 0.109 and the “probe-labelled cysteine peptide fold change” value (50 µM) came out at 0.509.
